The campaign covered roughly 1,200 compounds. About 65 (5%) were called active. The sample holds actives, similar compounds and a random draw of the others, so the mix is not that of the screen.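 The calls were made as follows: active = at either tested dose, response and 90th-percentile vesicle-stain brightness of CD8 cells under set limits and under 9% cells vesicle-bound; inactive = the rest.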

This assay in a line: modulators of CD8 T cell-vesicle binding, confirmation, cherry-picked primary hits, two concentrations (AID 2810).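 As to all read-outs here: lower values mean blocking of vesicle binding.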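 As to percent response (vesicle binding): ratio of mean FL2 vesicle stain of CD8+ cells to that row's control.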 The note with it: 2C CD8+ T cell-vesicle binding, flow cytometry; for double positive events: CD8+/vesicle+ events.
Setting [1] is: at 15.4 µM, stronger effect = lower value.

On to `CN(CCCC(=O)N1CCN(c2ncccn2)CC1)S(=O)(=O)c1ccc(F)cc1`, for which the double positive events came out at 7% (at 7.7 µM) and 13.1% under setting [1]. Also, the percent response (vesicle binding) was 151% (inactive) under setting [1] and 122% (response, at 7.7 µM).

For `COc1ccccc1CNC(=O)COc1ccc(C)cc1`, the double positive events is, setting by setting: (at 7.7 µM) 13.1%; under setting [1], 5.2%. The percent response (vesicle binding) was 56.4% (active) under setting [1] and 222% (response, at 7.7 µM).

With `Cc1ccc(C(=O)NCCCN2CCOCC2)c(C)c1`, the double positive events is, setting by setting: (at 7.7 µM) 30.7%; under setting [1], 0.7%. Moreover, the percent response (vesicle binding) was 30.4% (active) under setting [1] and 440% (response, at 7.7 µM).

Turning to `O=C(c1ccco1)N1CCN(C(c2ccccc2Cl)c2nnnn2Cc2ccco2)CC1` (stereo not drawn), the double positive events came out at 15.1% (at 7.7 µM) and 6.3% under setting [1]. For the same compound, the percent response (vesicle binding) by setting is: under setting [1], 40.7% (active); (response, at 7.7 µM) 456%.

As to `COc1cc(Cl)c(S(=O)(=O)n2cnc(C)c2)cc1Cl`, the double positive events was found to be 9.6% (at 7.7 µM) and 9.7% under setting [1]. Further, the percent response (vesicle binding) under setting [1] is 141% (inactive) and the percent response (vesicle binding) (response, at 7.7 µM) worked out at 151%.

In the case of `NC(=O)C1CCN(c2nc(-c3cc4ccccc4o3)cs2)CC1`, the double positive events runs as follows: (at 7.7 µM) 28.4%; under setting [1], 8%. For the same compound, the percent response (vesicle binding) by setting is: under setting [1], 128% (inactive); (response, at 7.7 µM) 459%.

For the compound `CCc1c(C)nc(SCC(=O)Nc2nc(-c3ccc(OC)cc3)cs2)[nH]c1=O`, the double positive events amounted to 33.4% (at 7.7 µM) and 10.4% under setting [1]. Besides, the percent response (vesicle binding) by setting is: under setting [1], 192% (inactive); (response, at 7.7 µM) 289%.

`COC(=O)[C@]1(C)N[C@H](CN(C)S(=O)(=O)c2ccc(OC(F)(F)F)cc2)[C@@H]2C(=O)N(C)C(=O)[C@@H]21`: the double positive events was found to be 9.2% (at 7.7 µM) and 26.1% under setting [1]. For the same compound, the percent response (vesicle binding) is 907% (inactive) under setting [1] and 443% (response, at 7.7 µM).

The compound `COc1cc2c(-c3cc(F)cc(F)c3)c(-c3ccsc3)oc(=O)c2cc1OC` came in with a double positive events (at 7.7 µM) of 37.8% and a double positive events under setting [1] of 28.1%. Also, the percent response (vesicle binding) by setting is: under setting [1], 275% (inactive); (response, at 7.7 µM) 271%.

On to `CCCCCC(=O)N[C@@H](c1ccccc1)[C@@H](O)C(=O)O[C@H]1C[C@@]2(O)[C@@H](OC(=O)c3ccccc3)C3[C@](C)(C(=O)[C@H](OC(C)=O)C(=C1C)C2(C)C)[C@@H](O)C[C@H]1OC[C@@]31OC(C)=O` (stereo partly drawn), for which the double positive events by setting is: (at 7.7 µM) 16.4%; under setting [1], 12%. Further, the percent response (vesicle binding) is, setting by setting: under setting [1], 252% (inactive); (response, at 7.7 µM) 302%.

For `Cc1ccc(NC(=O)C2c3ccccc3Oc3ccccc32)c(C)c1`, the double positive events by setting is: (at 7.7 µM) 12.5%; under setting [1], 28.2%. Besides, the percent response (vesicle binding) under setting [1] was 175% (inactive) and the percent response (vesicle binding) (response, at 7.7 µM) is 230%.

Take `COc1ccc(-c2cccc3c2NC(=O)C3=O)cc1OC`: the double positive events turned out to be 7.8% (at 7.7 µM) and 26.1% under setting [1]. For the same compound, the percent response (vesicle binding) under setting [1] was 427% (inactive) and the percent response (vesicle binding) (response, at 7.7 µM) was found to be 305%.

Turning to `COc1ccc(NC(=O)Nc2ccc(O)c3ccccc23)cc1`, the double positive events by setting is: (at 7.7 µM) 5.3%; under setting [1], 10%. Also, the percent response (vesicle binding) runs as follows: under setting [1], 103% (active); (response, at 7.7 µM) 35.3%.

In the case of `Cc1ccc(N(CC(O)CN2CCCC2)S(=O)(=O)c2ccc(C)cc2)cc1` (stereo not drawn), the double positive events amounted to 24.2% (at 7.7 µM) and 34.6% under setting [1]. Besides, the percent response (vesicle binding) runs as follows: under setting [1], 136% (inactive); (response, at 7.7 µM) 325%.

For the compound `CN(C(=O)COC(=O)c1cccc(NS(=O)(=O)c2ccc(F)c(F)c2)c1)C1CCS(=O)(=O)C1` (stereo not drawn), the double positive events reads like this: (at 7.7 µM) 21.6%; under setting [1], 29.3%. Moreover, the percent response (vesicle binding) runs as follows: under setting [1], 264% (inactive); (response, at 7.7 µM) 393%.

For `COc1ccccc1CNC(=O)CN(Cc1ccc(Cl)cc1)S(C)(=O)=O`, the double positive events (at 7.7 µM) was determined as 25.3% and the double positive events under setting [1] was 7.2%. The percent response (vesicle binding) is 127% (inactive) under setting [1] and 441% (response, at 7.7 µM).

For the compound `CS(=O)(=O)c1cccc(-c2csc(N3CCC(C(N)=O)CC3)n2)c1`, the double positive events is, setting by setting: (at 7.7 µM) 18.3%; under setting [1], 37.8%. Moreover, the percent response (vesicle binding) under setting [1] was 182% (inactive) and the percent response (vesicle binding) (response, at 7.7 µM) is 192%.

As to `CCC1(C)NC(=O)N(CC(=O)N2N=C(c3ccccc3)CC2c2ccc(OC)cc2)C1=O` (stereo not drawn), the double positive events runs as follows: (at 7.7 µM) 9.6%; under setting [1], 30.9%. For the same compound, the percent response (vesicle binding) reads like this: under setting [1], 413% (inactive); (response, at 7.7 µM) 134%.

Regarding `CC1(C)Cc2c(C#N)c(NC3CCCCC3)nc(-c3ccco3)c2CO1`, the double positive events (at 7.7 µM) was 5.9% and the double positive events under setting [1] amounted to 2.8%. Further, the percent response (vesicle binding) was 33.8% (active) under setting [1] and 107% (response, at 7.7 µM).

On to `O=C(Nc1ccccc1C(=O)NCc1cccnc1)c1ccccc1Cl`, for which the double positive events runs as follows: (at 7.7 µM) 25.8%; under setting [1], 14.2%. For the same compound, the percent response (vesicle binding) reads like this: under setting [1], 202% (inactive); (response, at 7.7 µM) 364%.

In the case of `CC(=O)Nc1ccccc1OC(C)C(=O)NC(C)c1ccc(F)cc1` (stereo not drawn), the double positive events amounted to 9.2% (at 7.7 µM) and 9% under setting [1]. The percent response (vesicle binding) reads like this: under setting [1], 114% (inactive); (response, at 7.7 µM) 420%.

Consider `CCCCN(C(=O)COC(=O)c1ccc(C=O)cc1)c1c(N)n(CCC)c(=O)[nH]c1=O`, for which the double positive events is 9.2% (at 7.7 µM) and 13.1% under setting [1]. Further, the percent response (vesicle binding) reads like this: under setting [1], 406% (inactive); (response, at 7.7 µM) 335%.

With `Cc1cccc(C(=O)OCC(=O)Nc2c(C)n(C)n(-c3ccccc3)c2=O)c1`, the double positive events stood at 11% (at 7.7 µM) and 26.9% under setting [1]. For the same compound, the percent response (vesicle binding) by setting is: under setting [1], 392% (inactive); (response, at 7.7 µM) 320%.

With `CC(C)C(=O)N1CCC2(CC1)Oc1ccc(Cl)cc1C(=O)C21CC(c2cccnc2)=NO1` (stereo not drawn), the double positive events reads like this: (at 7.7 µM) 6.8%; under setting [1], 15%. For the same compound, the percent response (vesicle binding) reads like this: under setting [1], 197% (inactive); (response, at 7.7 µM) 109%.

Take `CCOC(=O)C1CCCN(c2cc(=O)n(-c3ccccc3Cl)c(=O)[nH]2)C1` (stereo not drawn): the double positive events turned out to be 10.2% (at 7.7 µM) and 2.3% under setting [1]. Also, the percent response (vesicle binding) by setting is: under setting [1], 18.2% (active); (response, at 7.7 µM) 131%.

With `O=C(Nc1nc(-c2ccccc2)cs1)c1ccc(N2CCOCC2)c([N+](=O)[O-])c1`, the double positive events runs as follows: (at 7.7 µM) 8.4%; under setting [1], 25.6%. The percent response (vesicle binding) is 552% (inactive) under setting [1] and 78.4% (response, at 7.7 µM).

`Cc1cc(C)cc(NC(=O)CC23CC4CC(C2)CC(n2nnc(C)n2)(C4)C3)c1`: the double positive events by setting is: (at 7.7 µM) 6.1%; under setting [1], 35.3%. Further, the percent response (vesicle binding) under setting [1] was 236% (inactive) and the percent response (vesicle binding) (response, at 7.7 µM) was 200%.

`CCc1ccccc1NC(=O)NCc1ccc2c(c1)OCO2`: the double positive events was found to be 17.2% (at 7.7 µM) and 20% under setting [1]. Also, the percent response (vesicle binding) was 361% (inactive) under setting [1] and 479% (response, at 7.7 µM).

Turning to `COc1ccccc1NC(=O)Cn1cnc2sc(C)c(S(=O)(=O)N3CCCCC3)c2c1=O`, the double positive events runs as follows: (at 7.7 µM) 11.3%; under setting [1], 5.5%. Moreover, the percent response (vesicle binding) was 109% (inactive) under setting [1] and 197% (response, at 7.7 µM).

For `c1coc(-c2nc3c4c5c(sc4ncn3n2)CCCC5)c1`, the double positive events is, setting by setting: (at 7.7 µM) 17.3%; under setting [1], 13.1%. The percent response (vesicle binding) is, setting by setting: under setting [1], 71% (inactive); (response, at 7.7 µM) 187%.

Consider `CC(=O)Nc1ccc(S(=O)(=O)NC2CCSc3ccccc32)cc1` (stereo not drawn), for which the double positive events (at 7.7 µM) stood at 13.6% and the double positive events under setting [1] came out at 10.4%. Also, the percent response (vesicle binding) is 146% (inactive) under setting [1] and 238% (response, at 7.7 µM).

In the case of `COc1ccc(N(CC(=O)NCCC2=CCCCC2)S(=O)(=O)c2ccc(C)cc2)cc1OC`, the double positive events by setting is: (at 7.7 µM) 8.6%; under setting [1], 22.9%. Also, the percent response (vesicle binding) is 140% (inactive) under setting [1] and 96.7% (response, at 7.7 µM).

On to `CCN(Cc1ccccc1)C(=O)c1ccc(C)c(S(=O)(=O)N2CCCCC2)c1`, for which the double positive events reads like this: (at 7.7 µM) 11.9%; under setting [1], 30.2%. For the same compound, the percent response (vesicle binding) under setting [1] was 197% (inactive) and the percent response (vesicle binding) (response, at 7.7 µM) is 111%.

As to `Cc1ccc(S(=O)(=O)N2CCN(c3ncnc4ccccc34)CC2)cc1`, the double positive events (at 7.7 µM) turned out to be 6.7% and the double positive events under setting [1] stood at 15.5%. The percent response (vesicle binding) by setting is: under setting [1], 103% (inactive); (response, at 7.7 µM) 116%.

Regarding `CCCCNC(=O)c1cnc2n(c1=O)CCS2`, the double positive events is 38.7% (at 7.7 µM) and 14.7% under setting [1]. Also, the percent response (vesicle binding) reads like this: under setting [1], 184% (inactive); (response, at 7.7 µM) 399%.

The compound `COc1ccc(C2=CC(=O)C[C@H](c3ccc4c(c3)OCO4)C2)cn1` had a double positive events (at 7.7 µM) of 9.9% and a double positive events under setting [1] of 4.4%. In addition, the percent response (vesicle binding) was 35.6% (active) under setting [1] and 132% (response, at 7.7 µM).

As for `CC1CCN(S(=O)(=O)c2csc(C(=O)Nc3ccccc3)c2)CC1`, the double positive events (at 7.7 µM) amounted to 33.2% and the double positive events under setting [1] was 23.8%. Moreover, the percent response (vesicle binding) under setting [1] is 579% (inactive) and the percent response (vesicle binding) (response, at 7.7 µM) turned out to be 415%.

For the compound `Cc1ccc2oc(=O)c(/C=C(\O)c3sc(C)nc3C)nc2c1`, the double positive events was 17.5% (at 7.7 µM) and 0.7% under setting [1]. Moreover, the percent response (vesicle binding) reads like this: under setting [1], 16.1% (active); (response, at 7.7 µM) 163%.

Consider `Cc1ccc(S(=O)(=O)c2c(N)n(NC(=O)c3ccccc3C)c3nc4ccccc4nc23)cc1`, for which the double positive events is, setting by setting: (at 7.7 µM) 22.8%; under setting [1], 1.1%. Further, the percent response (vesicle binding) by setting is: under setting [1], 26.2% (active); (response, at 7.7 µM) 248%.

Consider `COc1cc(C(C)=O)ccc1O`, for which the double positive events by setting is: (at 7.7 µM) 24%; under setting [1], 6.3%. Moreover, the percent response (vesicle binding) was 114% (inactive) under setting [1] and 362% (response, at 7.7 µM).

Regarding `Cc1ccc(C(=O)NC2CCCc3c2cnn3-c2ccc(F)cc2F)cn1` (stereo not drawn), the double positive events is, setting by setting: (at 7.7 µM) 33.7%; under setting [1], 15%. Further, the percent response (vesicle binding) is 329% (inactive) under setting [1] and 658% (response, at 7.7 µM).

Turning to `O=C(CN1C(=O)C2CCCN2C(=O)c2ccccc21)Nc1ccccc1-n1cccc1` (stereo not drawn), the double positive events (at 7.7 µM) was 5.8% and the double positive events under setting [1] was 12.2%. The percent response (vesicle binding) reads like this: under setting [1], 354% (inactive); (response, at 7.7 µM) 425%.

The record behind these values is PubChem BioAssay AID2810 (NMMLSC, 2010).
